# Rows were chosen to be rich in hits. Some 7.5% of all compounds tested hit in one or more screens of this group.
# FLuc counter: firefly luciferase modulation, counter-screen for miR-21 project; P08659; AID 588342; 360,000 compounds, 6.9% hits; Potency, µM (series often up to 57.5 µM), most hits filed as inhibitors; purified FLuc, Km substrates, luminescence inhibition; also: nearly all actives have a fitted effect of over 55% in size
# Target sequence (P08659 whole entry, looked up): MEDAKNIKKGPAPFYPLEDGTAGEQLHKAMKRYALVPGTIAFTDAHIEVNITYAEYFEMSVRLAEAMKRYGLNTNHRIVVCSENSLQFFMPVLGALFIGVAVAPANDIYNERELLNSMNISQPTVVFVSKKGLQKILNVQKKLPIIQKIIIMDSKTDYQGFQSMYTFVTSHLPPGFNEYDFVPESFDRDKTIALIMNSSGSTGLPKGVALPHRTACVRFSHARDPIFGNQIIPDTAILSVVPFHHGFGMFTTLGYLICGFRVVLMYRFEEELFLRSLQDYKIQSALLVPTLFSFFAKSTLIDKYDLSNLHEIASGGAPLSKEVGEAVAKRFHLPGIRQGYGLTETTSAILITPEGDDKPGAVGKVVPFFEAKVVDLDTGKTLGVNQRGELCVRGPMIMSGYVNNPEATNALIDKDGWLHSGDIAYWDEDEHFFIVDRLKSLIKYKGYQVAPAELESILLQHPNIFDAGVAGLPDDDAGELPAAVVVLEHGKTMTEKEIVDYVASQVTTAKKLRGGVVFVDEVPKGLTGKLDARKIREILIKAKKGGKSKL
#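 Biochemical qHTS of compounds, final roughly 60 µM downward over six points, against 10 nM purified firefly luciferase using Km concentrations of substrates (10 uM D-luciferin, 10 uM ATP) in Tris acetate pH 7.5 buffer; luminescence output.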
# NPC1 promoter act: NPC1 promoter activation. Huh7 NPC1 promoter luciferase reporter, 24 h. Potency, µM (highest dose often 9.22 µM), usual class: activators. 320,000 compounds, 2.4% hits. AID 485313; also: nearly all actives have a fitted effect of over 60% in size
#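 Quantitative HTS used a cell-based reporter: Huh7 cells stably bearing the NPC1 promoter upstream of luciferase were treated with compounds for 24 h, and promoter activation was read as luminescence.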
# ELG1 genotox: induces genotoxicity in HEK293T cells with luciferase-tagged ELG1 | 330,000 compounds, 1.3% hits | AID 504466 | HEK293T ELG1-luciferase reporter, luminescence, 16 h | Potency, µM (titrated, usually from 46 µM), most hits filed as activators; also: nearly all actives have a fitted effect of over 60% in size
#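 Reporter readout depends on ELG1 protein level, which increases with genetic stress. After 16 hr compound exposure at 37 °C, luciferase activity was quantified using ONE-Glo.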
# SMN2 splice enh: enhancers of SMN2 splice variant expression. HEK293 SMN2-luciferase splicing reporter, luminescence, 30-36 h. 210,000 compounds, 2.8% hits. Potency, µM (top dose mostly 46.1 µM), most hits filed as activators; also: nearly all actives have a fitted effect of over 55% in size
#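 qHTS luciferase splicing reporter: luminescence rises when SMN2 exon 7 is included in transfected HEK293 cells. Compound exposure lasted 30-36 h at 37C, with 4.5 mM final sodium butyrate as control, followed by a ONE-Glo read.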
# Rab9 prom act: Rab9 promoter activation | 320,000 compounds, 2.8% hits | Potency, µM (titrated, usually from 9.22 µM), most hits filed as activators | Huh7 Rab9 promoter-luciferase reporter, luminescence, 24 h | AID 485297; also: nearly all actives have a fitted effect of over 60% in size
#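 Stable Rab9-luc Huh7, 1500 cells/well, 2 h settle; cmpd in DMSO, 24 h, 37 °C/5% CO2; luciferase reagent 10 min RT; luminescence.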
# Luc counter: Kinase-Glo luciferase inhibition (counter-screen); Kinase-Glo luciferase, ATP luminescence, 8 min; Potency, µM (doses to about 38.3 µM), actives largely listed as inhibitors; 200,000 compounds, 0.28% hits; AID 1379; also: nearly all actives have a fitted effect of over 60% in size
#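 Inhibition of Kinase-Glo luciferase light generation was assessed at 10 uM ATP in pH 7.2 imidazole buffer, with luminescence measured after eight minutes at ambient temperature.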
# Numbers stand for hits; i = inactive; ? = inconclusive; nt = not tested or not shown; [ ] = another dose, or the depositor's remark. Calls follow the shape of the dose curve; as a rule, active = well fitted curve in the direction sought with a large enough effect; inconclusive = small, poorly fitted or top-dose-only effect, or another doubt; inactive = no such curve, though single readings can be large; an effect the other way counts as inactive or inconclusive.
SMILES,FLuc counter,NPC1 promoter act,ELG1 genotox,SMN2 splice enh,Rab9 prom act,Luc counter
COc1ccccc1NC(=S)NC(=O)CC(C)C,15µM,i,i,i,i,i
Cc1cc(C(=O)N/N=C/c2ccncc2)c(C)o1,?,i,i,nt,i,nt
Cc1cc(C)cc(-n2c(SCC(=O)N3CCCCCC3)nc3c([nH]c4ccccc43)c2=O)c1,i,nt,nt,nt,nt,nt
Oc1cc2c(cc1O)C1c3ccc(O)c(O)c3OCC1(O)C2 (stereo not given),8.5µM,i,i,i,i,?
CCOC(=O)/C(C#N)=C/c1ccc(-c2ccc(C)cc2)o1,3.79µM,nt,nt,i,nt,nt
O=C(CSc1nnc(-c2ccccc2Cl)o1)N1CCOCC1,19µM,2.2µM,?,nt,3.5µM,nt
CCOC(=O)Cc1csc(NC(=O)/C=C/c2ccc(OC)cc2)n1,1.3µM,i,i,i,i,i
CCC(C(=O)NC(C)(C)C)N(Cc1ccc(F)cc1)C(=O)c1snc(C(N)=O)c1N (stereo not given),i,i,i,nt,i,nt
O=C(Cn1ccc([N+](=O)[O-])n1)N1CCCc2ccccc21,17µM,i,?,i,i,i
Fc1ccc(OCc2nc3ccccc3s2)cc1,2.4µM,1.4µM,2.3µM,11µM,3.2µM,?
COc1ccccc1CNC(=O)[C@H](C)NC(=O)C1CCN(C(=O)[C@@H](N)CC(C)C)CC1,i,i,i,nt,i,nt
O=c1c(-c2ccc3c(c2)OCCO3)coc2cc(OC3OC(CO)C(O)C(O)C3O)ccc12 (stereo not given),11µM,0.56µM,?,nt,0.5µM,nt
O=C(NC(Cc1c[nH]c2ccccc12)C(=O)N/N=C/c1cccc2ccccc12)c1cccs1 (stereo not given),i,i,i,i,i,i
COc1ccc(S(=O)(=O)N2CCOCC2)cc1C(=O)NCC(c1ccco1)N1CCCC1 (stereo not given),i,i,i,nt,i,nt
Cc1oc(-c2ccccc2)cc1C(=O)Nc1cccc(/C=C\C(=O)O)c1,15µM,i,i,nt,i,nt
Cc1cc(/C=N/NC(=O)c2ccncc2)c(C)n1-c1ccccc1,1.9µM,i,?,?,?,i
Cc1ccsc1C(=O)Nc1ccc2c(c1)OCCO2,1.9µM,1.26µM,2.06µM,2.24µM,0.631µM,10µM
CCOc1ccccc1NC(=O)Nc1cccc(S(N)(=O)=O)c1,i,i,i,nt,i,nt
O=C(c1cccc(Cl)c1)N1CCC(N2CCC(C(=O)N3CCCC3)CC2)CC1,i,i,i[9.26 µM],nt,i,nt
Cc1ccc2nc(-c3ccncc3)c(Nc3ccccc3C)n2c1,i,nt,nt,11µM,nt,nt
NC(=O)c1ccsc1NC(=O)c1cc(=O)c2ccccc2o1,2.7µM,?,?,10µM,1.8µM,i
Cc1ccc(-n2ncc3c(=O)n(Cc4cccc(Cl)c4)cnc32)cc1C,i,nt,nt,i,nt,nt
CN1C(=CC=C2C=C(I)C(=O)C(I)=C2)C(C)(C)c2ccccc21,21µM,i,i,nt,i,nt
COc1ccc(NC(=O)Nc2ccc3c(c2)CCC3)cc1OC,i,i,i,i,i,i
Oc1ccc(-c2nc(-c3ccc(F)cc3)c(-c3ccncc3)[nH]2)cc1,i,i,i,i,i,i
SMILES,FLuc counter,NPC1 promoter act,ELG1 genotox,SMN2 splice enh,Rab9 prom act,Luc counter
O=C(N/N=C/c1ccccc1OCc1ccccc1)c1cccs1,4.3µM,i,i,i,i,i
CCc1ccc(-n2c(CCC(=O)O)ccc2-c2cccs2)cc1,13µM,nt,nt,i,nt,nt
Cc1sc2nc(-c3ccc(Br)cc3)oc(=O)c2c1C,2.7µM,?,i,nt,i,nt
O=C1N/C(=C\c2ccc(O)cc2)C(=O)c2ccccc21,1.2µM,i,?,i,i,12.6µM
O=C(CCn1c(=O)sc2ccccc21)Nc1nccs1,13µM,i,?,i,i,i
CCCC(=O)Nc1cc(C)c(NC(=O)c2ccco2)cn1,i,i,i,nt,i,nt
O=C(/C=C/Nc1ccc([N+](=O)[O-])cc1)c1ccc(Br)cc1,i,i,?,i,?,i
O=C(NN=C1CCC(=NNC(=O)c2ccccn2)CC1)c1ccccn1,?,i,?,nt,i,i
O=C(NCCSc1ccccc1)c1ccc(CN2CCOCC2)cc1,12µM,2µM,?,nt,2µM,nt
COc1ccc(NC(=O)c2cccs2)c([N+](=O)[O-])c1,?,?,?,i,3.98µM,i
c1cn2cc(-c3ccc4c(c3)OCO4)nc2s1,1.9µM,0.447µM,?,12.6µM,0.631µM,i
O=C(OCC(=O)N1CCN(c2ccccc2)CC1)c1ccccc1[N+](=O)[O-],6.7µM,3.5µM,5.2µM,nt,3.2µM,nt
COc1ccc(C(=O)N/N=C/c2cccnc2)cc1,15µM,?,?,nt,i,nt
O=C(NC(=S)Nc1ccccc1N1CCCCC1)c1ccco1,i,i,i,i,i,i
CCOC(=O)c1c(NC(=O)Nc2ccc(Cl)cc2)sc(C)c1C,i,i,i,i,i,i
COc1c(C(=O)Nc2ccc(Br)cn2)ccc2ccccc12,5.4µM,i,?,nt,?,nt
O=C(N/N=C\C=C\c1ccc2c(c1)OCO2)c1ccc(F)cc1,?,i,i,i,i,i
c1cncc(Nc2nc(-c3cccnc3)cs2)c1,?,i,i,i,i,i
O=C(O)c1cc(C(=O)O)nc(C(=O)O)c1,nt,nt,nt,i[9.22 µM],nt,i[7.66 µM]
Cn1c(CNc2ccc(O)cc2)nc2ccccc21,13µM,?,?,nt,?,nt
